Assay results: PubChem BioAssay (NCATS)
Inconclusive results are not listed. A number with no mark means an inactive call. Calls of active or inactive are those of the source. Calls follow the shape of the dose curve; as a rule, active = well fitted inhibition curve with a large enough effect; inconclusive = small, poorly fitted or top-dose-only effect; inactive = no such curve, though single readings can be large or run the other way. Where a SMILES comes first, the peptide text is derived from it. [ ]: non-standard residue; d: D form. The star is where a group is joined. Ala(indol-2-yl) = N[C@@H](Cc1cc2ccccc2[nH]1)C(=O)O; Dolaproine = CO[C@@H]([C@@H]1CCCN1)[C@@H](C)C(=O)O; Dil = CC[C@H](C)[C@H](NC)[C@@H](CC(=O)O)OC; Doe = c1ccc(C[C@H](N*)c2nccs2)cc1; Aib = CC(C)(N)C(=O)O

Assay: Primary fluorescence-based thiol-reactive (MSTI) qHTS assay for identification of artifact compounds. (AID 1845221); also: nearly all actives have a fitted effect of over 65% in size;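 as to activity change, negative = thiol reactive: thiol-reactive compounds lower the probe fluorescence signal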
Conditions: MSTI thiol-reactivity probe, 1 h; series mostly up to 53.8 µM; activity change, negative = thiol reactive: at the top concentration
Source text: PI: Alexander Tropsha Ph.D.
UNC Eshelman School of Pharmacy
University of North Carolina, Chapel Hill, North Carolina
Hits from high-throughput screening (HTS) of chemical libraries are often false positives due to their interference with the assay detection technology. In response to this problem, we generated the largest publicly available library of chemical liabilities and developed a free webtool to predict HTS artifacts, both of which are described herein. More specifically, we generated, curated, and integrated HTS datasets for thiol reactivity, redox activity, and luciferase (firefly and nano) activity. Using these curated datasets, we developed and validated several Quantitative Structure-Interference Relationship (QSIR) models to predict nuisance behavior. […] These models were employed for virtual profiling of the National Center for Advancing Translational Science's (NCATS) in-house library, and 256 compounds for each assay were selected for the experimental validation of nuisance behavior. The BA for these external predictions ranged from 58 to 78% for compounds within the applicability domains of the models. […] The models developed in this study, along with aggregation models previously developed by our group (SCAM Detective) were implemented in "Liability Predictor," an online tool which may be used as part of chemical library design or for triaging HTS hits. Both the models and the curated datasets are publicly available at https://liability.mml.unc.edu/.
SEQUENCE No. (e.g., 1, 2, 3, etc.); […] (e.g., Cells, Incubation, Reagent, etc.); VALUE; DESCRIPTION.
1; Reagent; 4 uL; […].
2; Compounds and control; 16 nL; Kalypsis pin tool (Wako USA) equipped with a 1536-well pin head.
4; Detection; Fluorescence, ViewLux microplate reader, 525 nm excitation, 598 nm emission.
NOTES (numbers refer to Sequence numbers above)
1. Assays determining (E)-2-(4-mercaptostyryl)-1,3,3-trimethyl-3H-indol-1-ium (MSTI) reactivity were performed as previously described in the literature with modifications for the quick identification of compounds reacting with thiol. In brief, 4 uL of MSTI or positive control Acetyl-MSTI (final concentrations of 4 uM and 4 uM, respectively) in assay buffer (2% DMSO in 1X PBS pH 7.4) was dispensed into all wells of a 1536-well assay plate (solid-bottom black plate; Greiner Bio One, Monroe, NC).
2. A Wako Pin-tool (Wako Automation, Richmond, VA) was used to transfer 16 nL of compounds (consisting of 7-plates in qHTS format, final concentration range 18.3 nM to 114 uM) or control MLS001163887 (final concentration range 1.22 nM to 40 uM).
3. Plates were centrifuged (121xg, 15 seconds) and incubated for 1 hour at room temperature protected from light.
4. Samples were read for fluorescence (Ex/Em = 525(20)/598(25) nm) on a ViewLux CCD imager (PerkinElmer). Data were normalized to Acetyl-MSTI (0% activity) and MSTI (100% activity) and the resulting percent inhibition data were fitted to a 4-parameter Hill equation using NCATS in-house software.
Potency is read from the fitted curve at half-maximal effect.

SMILES | Potency | activity change, negative = thiol reactive
C=CC(C)(C)C12C=C(O)C(=O)N3/C(=C\c4cnc[nH]4)C(=O)NC31N(OC)c1ccccc12 (stereo not given) | 4.12 µM (active) | 
NCCCCCNC1(c2ccccc2)CCCCC1 |  | -7.49%
C/C=C(\C)C(=O)O[C@H]1CC2C(=C1C)[C@H]1OC(=O)[C@](C)(O)[C@]1(O)[C@H](OC(=O)CCC)C[C@@]2(C)OC(C)=O (stereo not given in full) |  | 4.08% [at 25.6 µM]
CC(C)[C@H](NC(=O)c1nn(Cc2ccc(F)cc2)c2ccccc12)C(N)=O |  | 43.9%
COc1cccc(NCC(F)Cn2c3ccc(Br)cc3c3cc(Br)ccc32)c1 (stereo not given) |  | 77.1%
Cc1c(N2C(=O)[C@@H]3[C@H](O)CCN3C2=O)ccc(C#N)c1Cl |  | -21.8%
CC(=O)OC[C@]12C[C@H](O)C(C)=C[C@H]1O[C@@H]1[C@H](O)[C@@H](O)[C@@]2(C)[C@]12CO2 |  | -1.1%
CN1Cc2c(ccc3c2OCO3)[C@@H]2[C@H]1c1cc3c(cc1C[C@@H]2O)OCO3 |  | 18.9%
CC(=O)OC[C@]12C[C@H](O)C(C)=C[C@H]1O[C@@H]1[C@H](O)[C@@H](OC(C)=O)[C@@]2(C)[C@]12CO2 |  | 26.1%
CCCN(CCC)[C@@H]1CCc2ccc3[nH]c(C#N)cc3c2C1 |  | -13.6%
CC[C@H](C)[C@@H]([C@@H](CC(=O)N1CCC[C@H]1[C@H](OC)[C@@H](C)C(=O)N[C@@H](Cc1ccccc1)c1nccs1)OC)N(C)C(=O)[C@@H](NC(=O)C(C)(C)N)C(C)C (H-[Aib]V[Dil][Dolaproine]-Doe) |  | 34.4%
COc1cc(O)c2c(c1)CCC[C@@H](O)[C@H](O)C(=O)/C=C\C[C@H](C)OC2=O |  | 35.6%
CCC1(O)CCC2C3CCC4=CC(=O)CCC4C3CCC21CC (stereo not given) |  | 122%
CC1CCCC(O)CCC/C=C/c2cc(O)cc(O)c2C(=O)O1 (stereo not given) | 1.85 µM (active) | 
C[C@]12CC[C@H](O)CC1=CC[C@@H]1C2CC[C@]2(C)[C@@H](C3=CC(=O)OC3)CC[C@]12O (stereo not given in full) |  | 81%
CO[C@H]1[C@H](O)[C@H](O[C@H]2CC[C@]3(C=O)C4CC[C@]5(C)[C@H](C6=CC(=O)OC6)CC[C@]5(O)C4CC[C@@H]3C2)O[C@@H](C)[C@@H]1O (stereo not given in full) |  | 2.88% [at 25.6 µM]
CN1C(=O)CN=C(c2ccccc2Cl)c2cc(Cl)ccc21 |  | 28.3%
C[C@@H]1O[C@@H](O[C@H]2CC[C@@]3(C)C(CC[C@@H]4C3CC[C@]3(C)[C@@H](C5=CC(=O)OC5)CC[C@]43O)C2)[C@H](O)[C@H](O)[C@H]1O (stereo not given in full) |  | 67.9% [at 25.6 µM]
C=C1[C@@]23C(=O)O[C@H](C)[C@]24O[C@@]2(C(=C)[C@]5(C=CC(=O)OC5(C)C)CC[C@]32C)[C@H](O)[C@@]1(C)OC4=O |  | -85.4% [at 25.6 µM]
Cc1sc2c(c1C)C(c1ccc(Cl)cc1)=N[C@@H](CC(N)=O)c1nnc(C)n1-2 |  | 44.9%

SMILES | Potency | activity change, negative = thiol reactive
CCCN(CCC)CCc1ccc(OC)c(OCCc2ccccc2)c1 |  | 33.7%
CC1CCCCCC(=O)c2c(O)cc(O)cc2CC(=O)O1 (stereo not given) |  | 6.55%
C/C=C1/CN2CC[C@]34C(=Nc5ccc(OC)cc53)C2C[C@@H]1C4(CO)C(=O)OC (stereo not given in full) |  | 10.2%
CC(C)(NC(=O)[C@@H](N)Cc1ccc(O)cc1)C(=O)N[C@@H](Cc1cc2ccccc2[nH]1)C(=O)N[C@@H](Cc1ccccc1)C(=O)O (H-Y[Aib][Ala(indol-2-yl)]F-OH) |  | 54.2% [at 11.5 µM]
CC(=O)C1CCC2C3CCC4C[C@@H](O)CCC4(C)C3CCC12C (stereo not given in full) |  | 83%
COC1CC(O[C@H]2CC[C@]3(C=O)C4CC[C@]5(C)[C@@H](C6=CC(=O)OC6)CC[C@]5(O)[C@@H]4CC[C@@H]3C2)OC(C)C1O[C@@H]1O[C@H](CO)[C@@H](O[C@@H]2O[C@H](CO)[C@@H](O)[C@H](O)[C@H]2O)[C@H](O)[C@H]1O (stereo not given in full) |  | -23.5% [at 11.5 µM]
CC1=CC(=O)[C@@H](O)[C@]2(C)C3[C@@H](O)[C@@H]4OC(=O)[C@@H]([C@H]4C)[C@]3(C)C(=O)[C@H](O)[C@@H]12 (stereo not given in full) |  | 11.1%
C[C@]12CC[C@@H](O)C[C@@H]1CC[C@@H]1[C@@H]2CC[C@]2(C)C(=O)[C@@H](Br)C[C@@H]12 |  | 23%
CC(=O)O[C@@H]1[C@H]2CC[C@H]3[C@@](C)(O)[C@@H]4C[C@H](O)C(C)(C)[C@@]4(O)[C@H](O)C[C@@]13C[C@@]2(C)O |  | 13.1% [at 25.6 µM]
C[C@]12CC[C@H]3[C@@H](CCC4=C/C(=N/OCC(=O)O)CC[C@@]43C)[C@@H]1CC[C@@H]2O |  | 89.8%
CC1CCCC(=O)CCC/C=C/c2cc(O)cc(O)c2C(=O)O1 (stereo not given) | 14.7 µM (active) | 
O=C(NCCN1CCC2(CC1)C(=O)NCN2c1cccc(F)c1)c1ccc2ccccc2c1 |  | 2.83%
COC1C=CC23c4cc5c(cc4COC2(O)CN(C)C3C1)OCO5 (stereo not given) |  | -10.2%
CC(=O)O[C@@H]1[C@@H](O)[C@H]2O[C@@H]3C=C(C)[C@@H](O)C[C@]3(CO)[C@]1(C)[C@]21CO1 |  | -6.98%
CC(C)C(=O)O[C@H]1[C@@H]2[C@H](C)C(=O)O[C@@H]2C[C@@H](C)[C@@H]2C=CC(=O)[C@]21C |  | -0.247%
CO[C@H]1C[C@H](O[C@H]2CC[C@@]3(C)C(=CCC4C3CC[C@]3(C)[C@@H](C5=CC(=O)OC5)CC[C@]43O)C2)O[C@@H](C)[C@@H]1O[C@@H]1O[C@H](CO[C@@H]2O[C@H](CO)[C@@H](O)[C@H](O)[C@H]2O)[C@@H](O)[C@H](O)[C@H]1O (stereo not given in full) |  | 94.1% [at 11.5 µM]
CN1CCN(c2nc3ccccc3nc2Cl)CC1 |  | 7.62%
CC(=O)O[C@H]1CC[C@H]2[C@@H]3CC[C@H]4CC(=O)C=C(C)[C@]4(C)[C@H]3CC[C@]12C |  | 36.3%
COc1ccc(CC2C(=O)NC(C)C(=O)N(C)C3Cc4ccc(cc4)Oc4cc(ccc4OC4OC(CO)C(O)C(O)C4O)CC(C(=O)NC(C)C(=O)NC(CCC(=O)O)C(=O)N2C)N(C)C3=O)cc1 (stereo not given) |  | -0.882% [at 11.5 µM]
O=C(N[C@H]1CN2CCC1CC2)c1cc2cccc(Cl)c2s1 |  | 43.7%
